Values joined by “and” are separate entries in the source; they are usually repeats but may differ in a detail not shown here. Equal entries are not always repeated. Results filed as inconclusive are left out. A structure can be active in one record and inactive in another. Active and inactive are the calls of the source. Unless noted, calls follow the shape of the dose curve; as a rule, active = well fitted curve in the direction sought with a large enough effect in the repeat runs; inconclusive = weak or mixed curves; inactive = no such curve, though single readings can be large; an effect the other way counts as inactive or inconclusive.
Tests used:
[1] = qHTS assay to identify small molecule antagonists of the glucocorticoid receptor (GR) signaling pathway - cell viability counter screen (AID 720693); conditions: GR-bla HeLa viability, CellTiter-Glo luminescence, 18 h, with 5 nM dexamethasone present; series mostly up to 58.5 µM; also: nearly all actives have a fitted effect of over 55% in size
[2] = qHTS assay for identifying genotoxic compounds that show differential cytotoxicity against isogenic chicken DT40 cell lines with known DNA damage response pathways - wild type cell line (AID 743012); conditions: DT40 wild type chicken cells viability, CellTiter-Glo, 40 h; series mostly up to 68.4 µM; also: nearly all actives have a fitted effect of over 60% in size; also: potency is read from the fitted curve at half-maximal effect
Summary of the method: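 Using parental DT40 (300 cells/well), compounds delivered in DMSO incubate 40 h at 37 C/5% CO2. CellTiter-Glo reagent then stands 30 min at room temperature, and luminescence gives cell viability.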

[3] = qHTS assay for identifying genotoxic compounds that show differential cytotoxicity against isogenic chicken DT40 cell lines with known DNA damage response pathways - Rev3 mutant cell line (AID 743014); conditions: chicken DT40 Rev3-/- viability, CellTiter-Glo, 40 h; series mostly up to 68.4 µM; also: nearly all actives have a fitted effect of over 55% in size; also: potency is read from the fitted curve at half-maximal effect
[4] = qHTS assay for identifying genotoxic compounds that show differential cytotoxicity against isogenic chicken DT40 cell lines with known DNA damage response pathways - Rad54/Ku70 mutant cell line (AID 743015); conditions: DT40 Rad54/Ku70 mutant viability, CellTiter-Glo, 40 h; series mostly up to 66.8 µM; also: nearly all actives have a fitted effect of over 60% in size; also: potency is read from the fitted curve at half-maximal effect
[5] = qHTS assay to identify small molecule antagonists of the androgen receptor (AR) signaling pathway - cell viability counter screen (AID 743033; also: nearly all actives have a fitted effect of over 45% in size); conditions: AR-bla HEK293 viability, CellTiter-Glo luminescence, 16 h; series mostly up to 58.5 µM
[6] = qHTS assay to identify small molecule antagonists of the androgen receptor (AR) signaling pathway using the MDA cell line - cell viability counter screen (AID 743041; also: nearly all actives have a fitted effect of over 45% in size); conditions: MDA-kb2 viability, CellTiter-Fluor, 16 h, cells co-treated with R1881 androgen agonist; series mostly up to 70.3 µM
Summary of the method: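 MDA-kb2 AR-luc human breast carcinoma cells (MMTV-luciferase, AR/GR responsive) were treated with compounds plus R1881 agonist for 16 h at 37 °C. Viability was read as CellTiter-Fluor fluorescence in the same wells as the reporter assay.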

[7] = qHTS assay to identify small molecule antagonists of the thyroid receptor (TR) signaling pathway - cell viability counter screen (AID 743064); conditions: GH3.TRE-Luc viability, CellTiter-Fluor, 24 h; series mostly up to 70.3 µM; also: nearly all actives have a fitted effect of over 50% in size; also: potency is read from the fitted curve at half-maximal effect
Summary of the method: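 Fluorescence from CellTiter-Fluor, added after 23.5 h exposure at 37 °C, reported viability of GH3.TRE-Luc cells co-treated with compound and 1 nM T3. Measured in the same wells as the luciferase TR readout.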

[8] = qHTS assay to identify small molecule antagonists of the thyroid receptor (TR) signaling pathway (AID 743065); conditions: GH3.TRE-Luc, T3-stimulated luciferase inhibition, 23.5 h; series mostly up to 70.3 µM; also: nearly all actives have a fitted effect of over 55% in size; also: potency is read from the fitted curve at half-maximal effect
Summary of the method: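 GH3.TRE-Luc rat pituitary cells carrying two TR response elements driving luciferase were plated for 4 h, given compound plus 1 nM T3 (final), and incubated 23.5 h at 37 C. ONE-Glo luminescence measured reporter inhibition; CellTiter-Fluor fluorescence tracked cytotoxicity.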

[9] = test system: thyroid hormone receptor (rat, GH3 cells); assay: qHTS assay to identify small molecule agonists of the thyroid receptor (TR) signaling pathway (AID 743066; calls by dose curve); conditions: GH3.TRE-Luc cells, TR agonist luciferase, 24 h; series mostly up to 83.9 µM
[10] = qHTS assay to identify small molecule antagonists of the estrogen receptor alpha (ER-alpha) signaling pathway - cell viability counter screen (AID 743074; calls by dose curve; also: nearly all actives have a fitted effect of over 45% in size); conditions: ERalpha-bla HEK293 viability, CellTiter-Glo luminescence, 18 h; series mostly up to 69.4 µM
[11] = qHTS assay to identify small molecule antagonists of the estrogen receptor alpha (ER-alpha) signaling pathway using the BG1 cell line - cell viability counter screen (AID 743081); conditions: BG1Luc4E2 viability, CellTiter-Fluor, 22 h; series mostly up to 70.3 µM;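 also: compound given together with 17beta-estradiol as the ER stimulus; nearly all actives have a fitted effect of over 45% in size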
Aromatase (Homo sapiens) = Aromatase (Homo sapiens) (UniProt P11511); assay: qHTS assay to identify aromatase inhibitors (AID 743083); conditions: MCF-7 aro ERE, testosterone-driven ERE luciferase, 24 h; series mostly up to 70.3 µM; also: nearly all actives have a fitted effect of over 55% in size
Chain of Aromatase (Homo sapiens) (P11511 whole entry, looked up): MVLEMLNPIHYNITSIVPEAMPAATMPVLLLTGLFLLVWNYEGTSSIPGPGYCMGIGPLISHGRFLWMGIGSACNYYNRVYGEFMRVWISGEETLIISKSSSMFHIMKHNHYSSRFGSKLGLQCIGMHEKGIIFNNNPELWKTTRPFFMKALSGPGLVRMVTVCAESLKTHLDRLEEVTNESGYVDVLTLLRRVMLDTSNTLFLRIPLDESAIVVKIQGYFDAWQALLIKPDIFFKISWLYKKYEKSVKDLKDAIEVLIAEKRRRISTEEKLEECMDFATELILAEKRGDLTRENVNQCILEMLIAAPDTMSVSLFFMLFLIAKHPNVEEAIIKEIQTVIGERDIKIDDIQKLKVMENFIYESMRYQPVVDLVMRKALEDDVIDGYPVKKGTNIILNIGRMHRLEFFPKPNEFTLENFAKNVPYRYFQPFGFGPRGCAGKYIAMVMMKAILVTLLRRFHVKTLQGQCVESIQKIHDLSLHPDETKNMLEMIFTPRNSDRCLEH

[12] = target: Estrogen receptor (Homo sapiens) (UniProt P03372); assay: qHTS assay to identify small molecule antagonists of the estrogen receptor alpha (ER-alpha) signaling pathway (AID 743069; active = well fitted curve in the direction sought with a large enough effect in the signal ratio in the repeat runs, not every such curve was filed as active; the % refers to the signal ratio); conditions: HEK293 ER-alpha-UAS-bla, beta-lactamase ratio, antagonist mode; series mostly up to 69.4 µM
Chain of Estrogen receptor (Homo sapiens) (P03372 whole entry, looked up): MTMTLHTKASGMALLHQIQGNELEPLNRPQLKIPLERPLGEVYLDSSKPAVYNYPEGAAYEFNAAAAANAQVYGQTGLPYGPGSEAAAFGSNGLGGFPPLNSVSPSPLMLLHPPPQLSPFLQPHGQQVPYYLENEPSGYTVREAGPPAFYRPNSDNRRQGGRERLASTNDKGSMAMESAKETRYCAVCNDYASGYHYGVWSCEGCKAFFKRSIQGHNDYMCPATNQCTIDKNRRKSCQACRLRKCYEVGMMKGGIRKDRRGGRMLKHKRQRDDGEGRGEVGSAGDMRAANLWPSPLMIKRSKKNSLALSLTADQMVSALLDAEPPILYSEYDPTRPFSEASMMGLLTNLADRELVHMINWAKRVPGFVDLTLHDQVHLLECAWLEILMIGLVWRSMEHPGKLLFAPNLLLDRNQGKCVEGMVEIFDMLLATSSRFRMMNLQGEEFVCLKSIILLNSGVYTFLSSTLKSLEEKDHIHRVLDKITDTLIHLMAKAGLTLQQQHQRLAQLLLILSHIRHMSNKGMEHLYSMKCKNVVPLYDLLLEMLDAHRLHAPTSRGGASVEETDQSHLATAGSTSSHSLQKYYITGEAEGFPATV
Summary of the method: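 HEK293 cells stably carrying an ER-alpha-UAS-bla beta-lactamase reporter were pre-cultured overnight in 2% charcoal-stripped FBS medium. Test compounds in DMSO were added together with 17beta-estradiol for 18 hr at 37C. Read-out was fluorescence after 2 hr with LiveBLAzer B/G FRET substrate at room temperature.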

[13] = target: Estrogen receptor (Homo sapiens) (UniProt P03372); assay: qHTS assay to identify small molecule agonists of the estrogen receptor alpha (ER-alpha) signaling pathway (AID 743075; calls by dose curve); conditions: HEK293 ER-alpha-UAS-bla, beta-lactamase FRET ratio, 18 h; series mostly up to 70.1 µM
[14] = target: Estrogen receptor (Homo sapiens) (UniProt P03372); assay: qHTS assay to identify small molecule agonists of the estrogen receptor alpha (ER-alpha) signaling pathway using the BG1 cell line (AID 743079); conditions: BG1Luc4E2 cells, ERE-luciferase agonist, 22 h; series mostly up to 70.3 µM; also: nearly all actives have a fitted effect of over 20% in size; also: potency is read from the fitted curve at half-maximal effect
[15] = qHTS assay to identify small molecule antagonists of the estrogen receptor alpha (ER-alpha) signaling pathway using the BG1 cell line (AID 743080; calls by dose curve;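 also: BG1 cells stimulated with 17beta-estradiol alongside compound; nearly all actives have a fitted effect of over 25% in size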); conditions: BG1Luc4E2 ERE-luciferase antagonist mode, luminescence; series mostly up to 70.3 µM
Summary of the method: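 Readout is ONE-Glo luminescence, taken 30 min at room temperature after reagent addition, preceded by a CellTiter-Fluor viability read; BG1-Luc-4E2 cells had received compound and 17beta-estradiol for 21.5 h at 37 C.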

[16] = target: Androgen receptor (Homo sapiens) (UniProt P10275); assay: qHTS assay to identify small molecule antagonists of the androgen receptor (AR) signaling pathway (AID 743035; active = well fitted inhibition curve with a large enough effect in the signal ratio in the repeat runs, not every such curve was filed as active; the % refers to the signal ratio); conditions: HEK293 AR-UAS-bla, R1881-stimulated, beta-lactamase FRET, 16 h; series mostly up to 58.5 µM
Chain of Androgen receptor (Homo sapiens) (P10275 whole entry, looked up): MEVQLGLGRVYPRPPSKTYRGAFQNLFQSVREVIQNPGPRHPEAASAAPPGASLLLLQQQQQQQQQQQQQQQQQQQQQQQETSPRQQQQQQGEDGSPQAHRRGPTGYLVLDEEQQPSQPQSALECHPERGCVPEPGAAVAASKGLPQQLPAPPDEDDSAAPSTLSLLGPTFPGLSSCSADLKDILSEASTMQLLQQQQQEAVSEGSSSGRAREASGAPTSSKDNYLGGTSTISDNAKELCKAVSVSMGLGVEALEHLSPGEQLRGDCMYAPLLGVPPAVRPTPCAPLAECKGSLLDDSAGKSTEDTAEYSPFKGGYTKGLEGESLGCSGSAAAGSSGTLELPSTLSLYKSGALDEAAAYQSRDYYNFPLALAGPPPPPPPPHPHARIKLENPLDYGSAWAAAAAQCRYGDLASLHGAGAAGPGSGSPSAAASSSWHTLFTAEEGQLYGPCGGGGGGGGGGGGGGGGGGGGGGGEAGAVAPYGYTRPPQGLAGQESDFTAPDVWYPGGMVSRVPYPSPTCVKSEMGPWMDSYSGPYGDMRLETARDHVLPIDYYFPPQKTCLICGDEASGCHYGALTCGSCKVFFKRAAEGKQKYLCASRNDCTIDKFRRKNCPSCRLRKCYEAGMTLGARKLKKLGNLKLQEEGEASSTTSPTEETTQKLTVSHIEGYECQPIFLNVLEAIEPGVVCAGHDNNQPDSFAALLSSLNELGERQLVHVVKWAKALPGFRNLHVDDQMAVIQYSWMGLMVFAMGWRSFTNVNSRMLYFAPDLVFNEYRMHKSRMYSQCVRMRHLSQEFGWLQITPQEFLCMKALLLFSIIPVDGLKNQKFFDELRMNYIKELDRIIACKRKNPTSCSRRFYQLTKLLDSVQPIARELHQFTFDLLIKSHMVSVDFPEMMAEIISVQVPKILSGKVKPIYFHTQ
Summary of the method: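 Using qHTS, AR-UAS-bla GripTite HEK293 cells received compound, then R1881, and were cultured 16 h at 37C/5% CO2 before a 2 h room-temperature LiveBLAzer B/G FRET substrate step and fluorescence measurement.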

[17] = target: Androgen receptor (Homo sapiens) (UniProt P10275); assay: qHTS assay to identify small molecule agonists of the androgen receptor (AR) signaling pathway (AID 743036; active = well fitted activation curve with a large enough effect in the signal ratio in the repeat runs, with a control signal flat, not every such curve was filed as active; the % refers to the signal ratio); conditions: HEK293 AR-UAS-bla GripTite, beta-lactamase FRET ratio, 16 h; series mostly up to 62.4 µM
Summary of the method: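 Fluorescence from a beta-lactamase FRET substrate served as read-out in AR-UAS-bla GripTite HEK293 cells. Cells were treated with DMSO-dissolved compounds for 16 h at 37C, then with LiveBLAzer B/G substrate for 2 h at room temperature.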

[18] = target: Androgen receptor (Homo sapiens) (UniProt P10275); assay: qHTS assay to identify small molecule agonists of the androgen receptor (AR) signaling pathway using the MDA cell line (AID 743040; also: nearly all actives have a fitted effect of over 20% in size); conditions: MDA-kb2 AR-luc cells, MMTV luciferase, 16 h; series mostly up to 70.3 µM
Summary of the method: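 MDA-kb2 breast carcinoma cells stably carrying an MMTV-driven luciferase reporter (AR- and GR-responsive) were seeded and held 5 h at 37C, 0% CO2, then exposed to compounds in DMSO for 16 h. Luminescence was read 30 min after ONE-Glo addition.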

[19] = target: Androgen receptor (Homo sapiens) (UniProt P10275); assay: qHTS assay to identify small molecule antagonists of the androgen receptor (AR) signaling pathway using the MDA cell line (AID 743042; also: nearly all actives have a fitted effect of over 55% in size); conditions: MDA-kb2 AR-luc, MMTV luciferase, R1881 antagonist, 16 h; series mostly up to 70.3 µM
Summary of the method: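 MDA-kb2 cells (human breast carcinoma, stably carrying an MMTV-luciferase reporter responsive to AR and GR) were plated at 3,000 cells/well and preincubated 5 hr at 37C, then given compound plus R1881 agonist for 16 h. ONE-Glo luminescence was read.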

Measured: Potency

O=C1CCCC(=O)C1
inactive: [1] | [2] | [3] | [4] | [5] | [6] | [7] | [8] | [9] | [10] | [11] | Aromatase (Homo sapiens)

C=CCOCC(CC)(CO)COCC=C
inactive: [1] | [2] | [3] | [4] | [5] | [6] | [7] | [8] | [9] | [11]

CCc1nccnc1CC
inactive: [1] | [2] | [3] | [4] | [5] | [6] | [8] | [9] | [12] | [10] | [13] | [11] | Aromatase (Homo sapiens)

CCC(C)C1CCCCC1=O (stereo unspecified)
inactive: [1] | [2] | [4] | [5] | [6] | [7] | [8] | [9] | [12] | [10] | [13] | [14] | [15] | [11] | Aromatase (Homo sapiens)

CCOC(=O)Nc1ccc(NCc2ccc(F)cc2)nc1N
inactive: [1] | [3] | [5] | [6] | [7] | [8] | [9] | [12] | [10] | [13] | [11]
active: [2] 26.6 µM
3.35 µM (active) and inactive: [14]

CCSC(=O)N(CC(C)C)CC(C)C
inactive: [1] | [2] | [4] | [5] | [16] | [17] | [18] | [6] | [19] | [7] | [8] | [9] | [12] | [10] | [13] | [14] | [11] | Aromatase (Homo sapiens)

Cc1c(NC(C)C)c(=O)n(-c2ccccc2)n1C
inactive: [1] | [2] | [4] | [5] | [6] | [7] | [8] | [9] | [12] | [13] | [14] | [15] | [11] | Aromatase (Homo sapiens)

Cc1nc2c([nH]1)c(=O)n(C)c(=O)n2Cc1ccco1
inactive: [1] | [2] | [4] | [5] | [6] | [7] | [8] | [9] | [12] | [10] | [13] | [14] | [11] | Aromatase (Homo sapiens)

CC(C[N+](C)(C)C)OC(N)=O (stereo unspecified)
inactive: [1] | [2] | [4] | [5] | [6] | [7] | [8] | [9] | [12] | [10] | [13] | [14] | [15] | [11] | Aromatase (Homo sapiens)

CCCCCCCCCCCC
inactive: [1] | [2] | [3] | [5] | [6] | [8] | [9] | [15] | [11] | Aromatase (Homo sapiens)

FC(F)OC(Cl)C(F)(F)F (stereo unspecified)
inactive: [1] | [2] | [4] | [5] | [6] | [7] | [8] | [9] | [10] | [11] | Aromatase (Homo sapiens)

O=C(O)CNC(=O)c1ccc([N+](=O)[O-])cc1
inactive: [1] | [2] | [3] | [5] | [6] | [7] | [8] | [9] | [10] | [11] | Aromatase (Homo sapiens)

CC/C=C\CCOC(C)=O
inactive: [1] | [2] | [4] | [5] | [6] | [7] | [8] | [9] | [12] | [10] | [13] | [14] | [11] | Aromatase (Homo sapiens)

NC(=O)Nc1ccccc1
inactive: [1] | [2] | [4] | [5] | [6] | [7] | [8] | [9] | [12] | [10] | [13] | [14] | [15] | [11] | Aromatase (Homo sapiens)

CO[C@]12C[C@@H](COC(=O)c3cncc(Br)c3)CN(C)[C@@H]1Cc1cn(C)c3cccc2c13
active: [2] 5.96 µM | [3] 10.6 µM | [4] 11.9 µM | [7] 21.1 µM | [8] 21.1 µM
inactive: [1] | [16] | [17] | [18] | [6] | [19] | [9] | [10] | [11] | Aromatase (Homo sapiens)

NS(=O)(=O)c1cc2c(cc1Cl)NC(C1CC3C=CC1C3)NS2(=O)=O (stereo unspecified)
inactive: [1] | [2] | [3] | [4] | [16] | [17] | [18] | [6] | [19] | [7] | [8] | [9] | [12] | [10] | [13] | [14] | [15] | [11] | Aromatase (Homo sapiens)

O=S(O)CO
active: [14] 26.6 µM
inactive: [1] | [2] | [4] | [5] | [16] | [18] | [6] | [19] | [7] | [9] | [12] | [10] | [13] | [11] | Aromatase (Homo sapiens)

OC(CCN1CCCCC1)(c1ccccc1)C1CC2C=CC1C2 (stereo unspecified)
inactive: [1] | [5] | [9] | [12] | [10] | [13] | [14] | [15] | Aromatase (Homo sapiens)
active: [2] 7.5 µM and 9.44 µM | [3] 15 µM and 13.3 µM | [4] 23.7 µM and 21.1 µM | [8] 26.6 µM and 23.7 µM

NS(=O)(=O)c1ccc(C(=O)O)cc1
inactive: [1] | [2] | [4] | [5] | [16] | [17] | [18] | [6] | [19] | [7] | [8] | [9] | [12] | [10] | [13] | [14] | [15] | [11] | Aromatase (Homo sapiens)

CCn1nc(C(=O)O)c(=O)c2cc3c(cc21)OCO3
inactive: [1] | [2] | [3] | [4] | [16] | [17] | [18] | [6] | [19] | [12] | [10] | [13] | [14] | [11] | Aromatase (Homo sapiens)

Cc1ccc(Cl)cc1Cl
inactive: [1] | [2] | [4] | [5] | [6] | [7] | [8] | [9] | [12] | [10] | [13] | [14] | [11] | Aromatase (Homo sapiens)

Source: PubChem BioAssay (Tox21)
